Laboratory results as given in the supplement of paper PMC5499739.
The full ranking holds about 16,000 sequences; the median of “Z-score” is about -0.37, and the highest 2% start at about 3.2. The full list was thinned out, with the highest values kept by preference.

system: RBM10 RRM1-ZnF (GST-tagged construct); assay: RNAcompete 7-mer binding Z-score; higher = stronger binding preference
Method in brief: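 GST-tagged RBM10 constructs (20 pmol) and a designed pool of 241 399 RNAs up to 41 nt (1.5 nmol) were allowed to bind for 30 min at 4°C in 1 ml Hepes pH 7.8 buffer with glutathione Sepharose beads. After four 2-min washes at 4°C, bound RNA was identified by microarray hybridisation. Enrichment was scored per heptamer motif as a one-sided Z-score across the probes containing it.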

Sequence	RNAcompete 7-mer binding Z-score
AAGGAAA	3.36
CAUUCUU	-0.789
UGCUGUG	-0.119
UUCUUUG	-0.659
GCAUUCU	-0.785
GGGGGAA	3.15
UGGAGGG	4.07
UUGGGUU	2.66
CCUUACG	-0.818
AGGGGAG	2.9
AGUUGCU	-0.334
CCUCCUC	-0.542
AGGGGGG	2.76
CGCAUAC	-0.61
ACUACUG	-0.428
ACCGUUC	-0.948
AUAAGGA	2.08
GGUAGUG	2.47
GAUGGAC	1.78
GUUACGG	0.859
CUGAAUG	-0.285
ACGAGGU	0.959
GAGGAUA	2.15
AAUGGAG	3.43
ACUAUAC	-0.642
GAUACGU	-0.022

Sequence	RNAcompete 7-mer binding Z-score
CAAGGAG	2.17
UAGGGAC	1.79
CGACAAC	-0.542
CGGAAGC	0.283
AGUAGGU	1.68
UAACUGA	-0.295
AGUGGUG	2.37
UGGGCUG	1.83
UAGGGAA	3.15
GGGCGGA	2.86
UAGGUUG	2.09
AAAGGCG	1.21
CCUGAGG	0.339
UUCAAAU	-0.607
CGGACGG	1.32
UCGUACU	-0.539
UAUGGGU	2.81
UUAGAAU	-0.152
AAUGGAC	2.03
UAAGGGC	1.49
CGUGGUG	1.52
CGGUCUU	-0.607
UCACUUC	-0.824
UGGAUAA	1.15
GUAGGGG	4.54
AGGUAGG	3.53

Sequence	RNAcompete 7-mer binding Z-score
UUAGGGU	2.78
AAAAAGG	2
GUGGAAG	3.83
GCAUGGC	0.176
CGAGAAG	0.495
AAUUCAG	-0.496
GAAGGUA	3.84
CUUAGUG	-0.282
GUCCAUU	-0.818
AUCCGGU	-0.227
AGGAGGG	3.53
UUUAGGG	1.65
GGAGUUG	2.64
AUGGAGA	2.62
AGGAAUG	2.25
AAUUAUA	-0.464
AGGGUCA	1.14
CUGGGUA	2.13
GGCUUAA	-0.0122
UGACAGG	2.13
AGCUAUG	-0.168
GGGUAAG	4.39
CGGCUUG	-0.324
AGGAGGA	2.25
UAUGGGC	1.47
GUGGGGU	4.71

Sequence	RNAcompete 7-mer binding Z-score
AGUUAGU	-0.0642
UCAGCGG	0.309
AUAAAGG	1.64
GGGAACG	3.67
AGGGCGG	2.1
UGGGUGG	4.14
AUUGGGA	2.83
GGGUGAA	3.87
AUGUGGG	3.84
AUGGAUU	1.71
AGGGUUA	3.55
AAGGGAA	4.37
AGAGAAG	1.63
ACAUCGA	-0.48
GGGGUGC	2.92
GGGGAGA	3.3
AAGGUAU	2.13
GGGGGCG	2.47
UGGGGCA	3.56
AAUAUGG	1.09
UAUAGGG	2.69
GAUCCUC	-0.883
CCAACAC	-0.5
AUGGGUG	4.03
GAAUGGC	1.27
AAACCAA	-0.548

Sequence	RNAcompete 7-mer binding Z-score
UGAGAGG	1.94
GGGCGGU	2.28
CUGCGGC	0.0138
GGACUAU	0.000789
CAUAGGA	0.54
GCGGUGG	2.85
AGGGGGC	1.83
GGGUGAC	3.04
AAGGAGA	3.37
UGUAGGA	1.7
CCAAGAC	-0.646
AUAGAGG	1.55
AUGGAGG	4.22
GUUAGGU	1.86
CCGUUCC	-0.967
CGGCGGG	2.07
AAGCAUG	-0.035
GGACGGG	4.52
GUUGGGG	4.26
UAAGGCA	0.888
GAGGGUA	3.95
CUGGGGC	0.901
CACCAAU	-0.639
CGUAAAG	-0.116
GGCGGGG	3.96
AGGGUGG	4.42

Sequence	RNAcompete 7-mer binding Z-score
GCGUCAC	-0.0252
CGACUUC	-0.785
AGCGGAA	2.07
AGAUGUG	0.936
AAGGGGU	4.48
UUGGUUC	-0.344
UGGGCAG	2
UGGGGUU	3.29
AUGUAAG	0.397
CGGAGGG	2.91
GGAGGUA	3.28
UAUACUC	-0.769
GUGGAAA	2.63
GGGUGGA	4.53
AGAGCGG	1.43
AAGGGUU	4.07
CACGCGC	-0.366
GAGGGUU	3.03
GGACAGG	3.3
AAUGCGC	-0.428
UUGGGGA	2.82
CUGGGCC	-0.0285
CCAGGGG	1.46
GGGAAUG	3.93
GAAAAGG	4.26
CAGGGGG	2.94

Sequence	RNAcompete 7-mer binding Z-score
UUGAGGA	1.14
AUAGGGU	3.61
CGAAGGG	2.43
GGGGUGA	4.16
GUAAGGC	1.67
AGGAGGC	1.37
CACCUUG	-0.516
AACGGGU	3.03
CUAUGGU	-0.116
GUGAGGA	2.69
GGUAAAG	3.32
GAACCAG	-0.0934
GACUAUA	-0.542
UGUGGGC	2.06
AAGGUUG	3.49
AUGGGAA	3.97
GGAUGUA	1.7
UCCAACC	-0.805
AUGGUAG	2.74
CCACUAC	-0.623
AGGGUGA	4.19
AGAGCUG	0.163
GAUGGGC	2.15
AGGGGAA	3.57
GAGCGAG	3.42
GCUUCCC	-0.665

Sequence	RNAcompete 7-mer binding Z-score
CAGCGCG	-0.324
GGUUACA	1.26
UAGGAGA	1.94
AUUGGUG	2.27
GGAGAAG	3.36
GAGUGGU	2.46
AGGGUGC	2.6
GUACCAG	-0.035
GAAGUGG	3.46
CAGCUCG	-0.704
ACUUAGU	-0.435
ACGUCAU	-0.513
UGUGGAG	2.62
UGGGGAG	3.36
AGGUAAA	1.82
AGGAGUG	2.91
AAUUGCC	-0.626
UUGUUAC	-0.373
GCGGGAA	2.66
CGGUUGA	1.01
AAAAGGU	2.33
UAGGGGA	3.71
CGGAAAA	0.654
GAAAGGU	4.51
AAGGUGC	2.39
ACUACUA	-0.402

Sequence	RNAcompete 7-mer binding Z-score
AGGAACC	-0.139
UGUUCUC	-0.746
AGAUGCG	0.111
GAGGACC	0.235
GGGCCGU	0.53
GAAGGAA	4.56
CAUAGGG	1.51
GAGAAUC	0.0593
AGAUGGU	1.71
CGCGUGC	-0.223
ACGCCAU	-0.665
CGGAUGA	1.15
AUUGAGG	1.63
GGGGAUC	2.29
AGUGGGU	3.49
AAAUGGG	4.08
ACGGGGU	4.07
GUGGGAG	4.08
GGAGAGA	1.46
GACUCUA	-0.642
UAAAUAU	-0.425
GACGAAC	-0.181
AAUUGGG	2.54
ACUCUCG	-0.785
GAACGGC	0.693
GGAGAGG	3.41

Sequence	RNAcompete 7-mer binding Z-score
AAGGUGA	3.66
AGAGCGC	-0.568
AAUGCCC	-0.613
AAGGGCG	3
UAGUCAU	-0.444
GGGAUGC	3.06
ACUAGGG	2.03
GACGGGG	3.13
GGAAUGU	1.94
CGGGAGG	3.02
UAAUGGA	1.93
UAGGGAG	3.25
CAUCACC	-0.795
UGGCGGU	1.49
AACAACC	-0.72
GGGGGUA	3.99
UGAAAAG	0.381
AGCGGGU	3.07
CAUGGAG	1.48
CAAUGGA	1.1
AAAGGUA	3.05
GAAGGAG	4.72
CGGGGGU	3.46
AUGGAGU	2.63
UGGGGAC	3.17
CGAGGUU	0.846

Sequence	RNAcompete 7-mer binding Z-score
GAGUGGA	3.26
GCGGGAG	2.86
AUCCUAC	-0.87
UGGGGCG	2.54
GCGUAGC	-0.0155
UUAUCGG	-0.171
GAUGGAU	2.6
GUUGAGG	3.36
ACGGGAU	2.02
UGGGCCU	0.335
UCGGGAA	1.33
CAUAAGG	0.335
UGAUGAC	-0.0512
CGAACGA	-0.123
CAUCAAG	-0.47
GGGGUUG	3.76
UGGGAGG	4.4
UACAGGU	0.881
GGGUUGA	3.8
CCUUAUA	-0.87
AAGGAAG	3.84
ACAGGGC	1.84
GGAUUGU	1.22
ACGGGUU	2.65
GGGUUAC	2.16
AGGGAAG	4.53

Sequence	RNAcompete 7-mer binding Z-score
GGGUGGG	4.82
GGGUAAC	2.4
CCAUCUG	-0.772
GGGAUGU	3.21
AGGUGUU	0.988
GGGAUAC	2.5
ACUCGGG	0.667
CGAACAU	-0.503
CUCGCAC	-0.587
UGUAGAG	0.923
GAGAUGU	0.361
CCUAGUG	-0.266
UUUGACC	-0.88
GUAUCUC	-0.594
CACAACA	-0.363
GGAUGAA	2.16
AUCACAU	-0.457
CAGCGUC	-0.623
CCUCGCU	-0.681
UGAAGAA	0.228
UUACAAA	-0.305
CGGGGAG	2.57
CGCGGCG	1.25
UGUCGUA	-0.311
AGCAACA	-0.158
GUUCUGU	-0.431

Sequence	RNAcompete 7-mer binding Z-score
UAUGCCC	-0.6
GUGUAAA	0.618
GAGGCCG	0.0723
AGGGGCA	2.47
GUGGGGG	4.47
GCGGUUA	1.32
GCACCCU	-0.496
GUGGAGG	3.91
CUGUCGG	-0.305
GGAGUGA	2.38
AUAUUAU	-0.402
GGGGAUU	2.75
UGUGGUU	1.84
GUGAGGC	1.53
GCGGGGU	3.75
AACCGGC	-0.6
UGGUGUG	2.77
UAAGGGA	3.27
CCAGCAA	-0.617
CGGGAGA	1.24
GUCGGAA	0.8
ACUUGCU	-0.74
GGGCAGA	2.45
CUGGGUU	1.53
GCAUUCA	-0.396
UGGGCGG	3.38

Sequence	RNAcompete 7-mer binding Z-score
UCAGAUC	-0.604
GGUAGCG	1.67
GUGAAGG	3.74
GGAGGGA	4.01
CAGCAAG	-0.0804
CGGGAAA	2.41
GGAAUGG	4.85
CUAAGAA	-0.331
CAGUGGG	2.24
GAAGGUG	4.59
AAGGUAG	3.69
GAGCGGA	3.98
GUGGCGC	0.992
GUUUCAC	-0.597
AAAGGAG	3.8
